Assay results reported in PubChem BioAssay AID488969 (Vanderbilt High Throughput Screening Facility, 2010).
Whole data set: some 110,000 compounds, median “z-score” near -0.1, cut for the highest 2% near 2. The list comes from a sample in which the highest values are over-represented; it also holds similar structures and randomly drawn compounds. The source made the active and inactive calls.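 Rule for the calls: active = z-score in the third read window above 3 or below -3; inactive = the rest.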

molecular target: Metabotropic glutamate receptor 8 (Rattus norvegicus) (UniProt P70579); assay: mGluR8 Gi/Go-coupled signaling modulation – cell-based, rat, thallium flux, HTS, primary screen (AID 488969); details: HEK293 rat mGluR8, GIRK (G protein-gated inwardly rectifying potassium channel) thallium flux, FluoZin2; at 10 µM; stronger effect = higher value; submaximal glutamate (EC20) added with thallium
Sequence (P70579 whole entry, looked up): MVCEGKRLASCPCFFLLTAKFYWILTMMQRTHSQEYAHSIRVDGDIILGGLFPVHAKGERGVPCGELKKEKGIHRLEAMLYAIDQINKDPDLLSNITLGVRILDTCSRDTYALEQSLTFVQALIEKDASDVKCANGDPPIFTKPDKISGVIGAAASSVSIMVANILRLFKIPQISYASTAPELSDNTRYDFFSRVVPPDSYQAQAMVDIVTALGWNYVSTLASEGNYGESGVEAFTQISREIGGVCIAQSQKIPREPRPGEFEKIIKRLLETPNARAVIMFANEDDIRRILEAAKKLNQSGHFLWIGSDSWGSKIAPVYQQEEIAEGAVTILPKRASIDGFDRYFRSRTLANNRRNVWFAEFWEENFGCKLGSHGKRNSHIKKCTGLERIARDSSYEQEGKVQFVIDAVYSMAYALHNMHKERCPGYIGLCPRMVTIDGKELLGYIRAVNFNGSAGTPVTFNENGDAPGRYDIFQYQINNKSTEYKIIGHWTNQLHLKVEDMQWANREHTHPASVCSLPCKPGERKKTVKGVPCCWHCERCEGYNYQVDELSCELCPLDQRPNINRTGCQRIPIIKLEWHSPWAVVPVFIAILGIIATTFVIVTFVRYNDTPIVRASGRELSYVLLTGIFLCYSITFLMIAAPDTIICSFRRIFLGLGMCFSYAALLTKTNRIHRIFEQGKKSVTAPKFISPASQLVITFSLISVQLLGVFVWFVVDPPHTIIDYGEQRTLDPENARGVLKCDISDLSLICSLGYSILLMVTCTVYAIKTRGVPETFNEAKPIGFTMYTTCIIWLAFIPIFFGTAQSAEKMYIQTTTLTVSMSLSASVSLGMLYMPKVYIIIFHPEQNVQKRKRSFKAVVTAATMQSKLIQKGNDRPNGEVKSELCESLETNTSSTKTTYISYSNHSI

Which z-score does the source give for `Cc1cc(C(F)(F)F)nc(SCC(=O)NC2=NC(=O)C(C)S2)n1` (stereo not drawn) here?
The z-score was 0.475.

With `CCC(=O)Nc1ccc(NC(=O)C23CC4CC(CC(C4)C2)C3)cn1` as the molecule, how does the z-score read?
Its z-score is -0.0944.

`CC(=O)/C=C\c1cn(-c2ncc(C(F)(F)F)cc2Cl)c2ccccc12` was tested. Which z-score did it give?
Its z-score is -0.119.

`Cc1ccc(Oc2cc([N+](=O)[O-])cc3c2C(=O)Nc2ccccc2O3)cc1` was tested. Which z-score did it give?
Its z-score is -0.0885.

Which z-score does the source give for `CCOC(=O)N1CCN(Cc2nc(N)nc(Nc3ccccc3C)n2)CC1` here?
Its z-score is -0.106.

How did the z-score turn out when `COc1ccc(OCC(=O)Nc2cc3oc4ccccc4c3cc2OC)cc1` was run?
The z-score was -0.347.

For `CNC(=S)N/N=C(\C)c1ccc(Cl)s1`, which z-score is on record?
The z-score was 3.13 (active).

`CN(C)CCNC(=O)c1cc2c(s1)-c1ccccc1OC2` was tested. Which z-score did it give?
The z-score was 3.28 (active).

How did the z-score turn out when `Cc1ccccc1NC(=O)N(CCc1nc2ccccc2[nH]1)Cc1ccccc1` was run?
The z-score was -0.292.

Which z-score does the source give for `O=C(NCc1ccco1)c1cnn2c(C(F)(F)F)cc(-c3ccccc3)nc12` here?
Its z-score is -0.67.

For `Cc1ccc(NC(=O)CN(C)S(=O)(=O)c2cnc[nH]2)cc1C`, which z-score is on record?
Its z-score is 2.45.

`Fc1ccc(CCNC(=S)Nc2ccc(F)cc2)cc1` was tested. Which z-score did it give?
The z-score was 0.103.

With `COc1cc(/C=C2/C(=O)N(c3ccccc3)N=C2C)ccc1OS(=O)(=O)c1ccccc1` as the molecule, how does the z-score read?
The z-score was -0.322.

Which z-score does the source give for `COc1cc2c(cc1NC(=O)Nc1ccccc1)oc1ccccc12` here?
The z-score was -0.0976.

For `CCOc1ccc(NC(=O)NCCCSC2CCCCC2)cc1`, which z-score is on record?
Its z-score is 0.197.

With `CC(C)CCNC(=O)c1ccc(CSCc2cccc(F)c2)o1` as the molecule, how does the z-score read?
Its z-score is -3.86 (active).

How did the z-score turn out when `Cc1cc(Nc2ccccc2)n(-c2ccccc2)n1` was run?
The z-score was 0.00239.

Which z-score does the source give for `COc1nc(-c2ccccc2)cc(-c2ccc(OC)c(OC)c2)n1` here?
Its z-score is -0.612.

For `CC(C)COC(=O)C(C#N)c1nc2ccccc2nc1N1CCN(Cc2ccccc2)CC1` (stereo not drawn), which z-score is on record?
Its z-score is -0.213.

For `O=C(NC1CC1)c1cc2c(s1)-c1ccccc1OC2`, which z-score is on record?
Its z-score is -0.272.

`COc1ccc(-n2cc(-c3ccccc3)[nH]c2=S)cc1` was tested. Which z-score did it give?
The z-score was 11.4 (active).

`C/C(CC(O)c1ccc2ccccc2n1)=N/O` (stereo not drawn) was tested. Which z-score did it give?
The z-score was 5.27 (active).

With `CCCn1nnnc1NCc1cccn1C` as the molecule, how does the z-score read?
Its z-score is 1.98.

`Cc1ccc(NC(=O)CSc2nc3ccccc3c3nc(CCc4c(C)n[nH]c4C)nn23)cc1F` was tested. Which z-score did it give?
The z-score was -0.264.

For `COc1ccc(S(=O)(=O)n2ccc(C)n2)cc1C`, which z-score is on record?
The z-score was -0.988.

How did the z-score turn out when `COc1ccccc1NC(=S)NC(NC(=O)c1ccco1)C(Cl)(Cl)Cl` (stereo not drawn) was run?
The z-score was -0.246.

How did the z-score turn out when `COc1cc(OC)c(-c2cc(C(=O)O)ccc2OC)c(OC)c1` was run?
Its z-score is -0.305.

`Cn1c(C(=O)NCCCN2CCN(c3ccccc3F)CC2)cc2c(=O)n(C)c3ccccc3c21` was tested. Which z-score did it give?
Its z-score is 2.46.

For `CCCOC(=O)c1ccc(OCC(O)CN2C(=O)NC(C)(C)C2=O)cc1` (stereo not drawn), which z-score is on record?
Its z-score is 0.307.

How did the z-score turn out when `CC1CC(C)(C)NC(=S)N1CC(=O)N(C)Cc1ccccc1` (stereo not drawn) was run?
The z-score was -0.189.

How did the z-score turn out when `COC(=O)c1[nH]c2ccc(C)cc2c1NC(=O)CN1CCCC(C)(C)C1` was run?
The z-score was -0.603.

How did the z-score turn out when `Cc1ccc(S(=O)(=O)N2CCN(CCO)CC2)cc1-c1nnc2c3ccccc3c(C)nn12` was run?
Its z-score is -0.156.

With `S=C(Nc1ccc(Cl)cc1)c1nc2ccccc2s1` as the molecule, how does the z-score read?
Its z-score is 0.236.
